Measurements from PubChem BioAssay AID2284089 (EPA ToxCast).
Calls of active or inactive are those of the source. Rule for the calls: active = hit-call score of the fitted dose curve at least 0.9, where 1 is the maximum; inactive = score below 0.9.

target: Cytochrome P450 2C19 (Homo sapiens) (UniProt P33261); assay: ERF_FR_ADME_hCYP2C19_CEC: Eurofins (ERF) CYP450-related Enzyme Activity (ADME) Assay for CYP2C19 Inhibition Assay, CEC Subtrate
Procedure: ERF_FR_ADME_hCYP2C19_CEC is a biochemical, single-readout assay that uses extracted gene-proteins in a cell-free assay. Measurements were taken 0.83 hour after chemical dosing in a 96-well plate. See CYP2C19 inhibition (recombinant, CEC substrate).ERF_FR_ADME_hCYP2C19_CEC is an assay component calculated from the ERF_FR_ADME_hCYP2C19_CEC assay. It is designed to measure enzyme activity using a type of enzyme reporter as detected by fluorescence intensity of HFC with fluorimetry technology.Data from the assay component ERF_FR_ADME_hCYP2C19_CEC was analyzed at the assay endpoint, ERF_FR_ADME_hCYP2C19_CEC, in the positive analysis fitting direction relative to acetonitrile as the negative control and baseline of activity. Using a type of enzyme reporter, loss-of-signal activity can be used to understand changes in enzymatic activity as they relate to gene CYP2C19. To generalize the intended target to other relatable targets, this assay endpoint is annotated to the cyp intended target family, where the subfamily is steroidogenesis-related.
Assay is performed with 1 compound concentration(s) and each concentration tested using 2 replicate

Cytochrome P450 2C19 (Homo sapiens), sequence (P33261 whole entry, looked up): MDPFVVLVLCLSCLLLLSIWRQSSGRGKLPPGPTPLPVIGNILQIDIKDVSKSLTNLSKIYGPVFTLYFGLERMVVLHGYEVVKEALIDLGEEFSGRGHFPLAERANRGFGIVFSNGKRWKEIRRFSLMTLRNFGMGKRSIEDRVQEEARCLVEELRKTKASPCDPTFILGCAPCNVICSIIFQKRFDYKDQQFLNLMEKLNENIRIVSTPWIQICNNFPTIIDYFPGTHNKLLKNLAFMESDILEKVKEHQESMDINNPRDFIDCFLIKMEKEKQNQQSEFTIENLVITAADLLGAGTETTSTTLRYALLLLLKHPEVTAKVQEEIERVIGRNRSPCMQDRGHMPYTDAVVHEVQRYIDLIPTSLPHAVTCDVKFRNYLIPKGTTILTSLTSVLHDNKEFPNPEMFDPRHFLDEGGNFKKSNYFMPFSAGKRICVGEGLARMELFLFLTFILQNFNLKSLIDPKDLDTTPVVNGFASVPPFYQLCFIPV

Compound | AC50
O=C(/C=C/c1ccc(O)cc1)CC(=O)/C=C/c1ccc(O)cc1 | 1.47 µM (active)
